SMILES strings stand for the structures. Inconclusive results are not listed. The source made the active and inactive calls. Unless noted, calls come from the whole dose curve; as a rule, active = well fitted curve in the direction sought with a large enough effect; inconclusive = small, poorly fitted or top-dose-only effect, or another doubt; inactive = no such curve, though single readings can be large; an effect the other way counts as inactive or inconclusive.

In experiment [1] the target is Voltage-gated inwardly rectifying potassium channel KCNH2 (Homo sapiens) (UniProt Q12809). Kind of experiment: qHTS Assay for Small Molecule Inhibitors of the Human hERG Channel Activity (AID 588834).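 Note: lower thallium flux fluorescence means stronger hERG block; nearly all actives have a fitted effect of over 50% in size.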 Note: potency is the fitted concentration of half-maximal effect. A digest of the protocol: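 Thallium serves as surrogate for K+ influx through BacMam-delivered hERG in U2OS cells. Compounds are added for about 10 minutes after dye loading; stimulation buffer then starts flux, monitored kinetically on FDSS.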
Sequence of Voltage-gated inwardly rectifying potassium channel KCNH2 (Homo sapiens) (Q12809 whole entry, looked up): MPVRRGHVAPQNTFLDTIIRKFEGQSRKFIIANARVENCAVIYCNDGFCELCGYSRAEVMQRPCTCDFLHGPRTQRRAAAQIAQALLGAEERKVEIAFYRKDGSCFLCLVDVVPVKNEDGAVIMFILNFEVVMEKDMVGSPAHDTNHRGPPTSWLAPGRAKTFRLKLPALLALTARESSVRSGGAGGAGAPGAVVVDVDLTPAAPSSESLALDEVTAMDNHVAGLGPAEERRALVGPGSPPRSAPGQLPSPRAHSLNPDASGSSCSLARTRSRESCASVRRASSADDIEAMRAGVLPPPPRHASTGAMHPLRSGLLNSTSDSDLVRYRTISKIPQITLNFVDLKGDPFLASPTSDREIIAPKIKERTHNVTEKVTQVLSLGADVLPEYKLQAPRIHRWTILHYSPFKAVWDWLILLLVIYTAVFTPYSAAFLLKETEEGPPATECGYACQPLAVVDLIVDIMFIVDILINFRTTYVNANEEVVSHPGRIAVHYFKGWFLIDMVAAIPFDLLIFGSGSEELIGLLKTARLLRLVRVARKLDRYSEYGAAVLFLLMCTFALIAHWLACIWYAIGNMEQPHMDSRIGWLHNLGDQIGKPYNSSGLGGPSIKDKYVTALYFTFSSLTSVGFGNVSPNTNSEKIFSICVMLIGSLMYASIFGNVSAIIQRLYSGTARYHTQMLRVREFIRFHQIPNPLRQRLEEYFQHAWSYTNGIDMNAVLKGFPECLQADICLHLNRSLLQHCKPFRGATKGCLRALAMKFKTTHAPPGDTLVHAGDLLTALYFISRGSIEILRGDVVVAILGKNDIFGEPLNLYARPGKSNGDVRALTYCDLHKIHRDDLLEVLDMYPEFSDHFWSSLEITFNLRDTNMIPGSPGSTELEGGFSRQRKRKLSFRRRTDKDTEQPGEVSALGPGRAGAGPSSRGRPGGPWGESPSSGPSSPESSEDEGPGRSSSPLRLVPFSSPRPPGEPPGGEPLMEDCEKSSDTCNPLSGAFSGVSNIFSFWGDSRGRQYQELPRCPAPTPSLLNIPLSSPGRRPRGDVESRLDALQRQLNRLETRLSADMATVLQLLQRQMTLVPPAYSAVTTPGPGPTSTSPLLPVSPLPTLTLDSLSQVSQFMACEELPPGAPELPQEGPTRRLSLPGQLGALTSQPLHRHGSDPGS
For orientation: Quantitative high-throughput screening tests each substance at several concentrations.

Experiment [2] has as its target Luciferin 4-monooxygenase (Photinus pyralis) (UniProt P08659). The experiment in a line: Biochemical firefly luciferase enzyme assay for NPC (AID 624030). Note: nearly all actives have a fitted effect of over 70% in size. Note: potency is the fitted concentration of half-maximal effect. The gist of the method: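 Purified P. pyralis luciferase at 10 nM in 50 mM Tris Acetate (final), luminescence read within 5 minutes of enzyme addition to compounds. Activity normalised to PTC124 versus DMSO; concentration-response curves classed by r2, magnitude and activity.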

A short description of experiment [3]: S16 Schwann cell viability assay (CellTiter-Glo assay) (AID 624031). Note: nearly all actives have a fitted effect of over 70% in size. Note: potency is the fitted concentration of half-maximal effect. A digest of the protocol: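 Concentration-effect curves come from CellTiter-Glo luminescence of S16 rat Schwann cells after 24 h compound exposure. Each reading was normalized to DMSO wells (0%) and wells without cells, and curves were ranked by r2 and response magnitude.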
(In general: Cellular ATP, detected with luciferase, serves as a proxy for viable cell number.)

The nature of experiment [4]: S16 Schwann cell PMP22 intronic element firefly luciferase assay (AID 624032). Note: nearly all actives have a fitted effect of over 30% in size. Note: potency is the fitted concentration of half-maximal effect. A digest of the protocol: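 Rat S16 Schwann cells stably carrying firefly luciferase driven by a PMP22 intronic element, in 10% FBS, treated 24 h at 37 C. ONE-Glo luminescence normalized to PTC124 control and DMSO (0%); curves classed by r2, magnitude and activity.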
Experiment [5] addresses Glutaminase kidney isoform, mitochondrial (Homo sapiens) (UniProt O94925). Kind of experiment: qHTS for Inhibitors of Glutaminase (GLS): LOPAC Validation (AID 624146).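 Note: glutamate product detected by oxidase and peroxidase coupled Amplex red fluorescence gain; series mostly up to about 46 µM; nearly all actives have a fitted effect of over 60% in size.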 A digest of the protocol:
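hKGA in 45 mM KH2PO4 (pH 8.2), 0.02% Tween-20 with compound, then 1mM L-Glutamine (stock as added) plus glutamate oxidase/HRP/Amplex red coupling mix. Fluorescence read initially and after 30 min at RT; signal change reflects glutamate formation.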

Experiment [6] in a line: qHTS of Trypanosoma Brucei Inhibitors: LOPAC Validation (AID 624147). A digest of the protocol:
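Assay buffer: 50 mM TEA pH 7.2, 100 mM KCl, 10 mM MgCl2, 0.05% BSA, 0.01% Tween-20. Pyruvate kinase from T. brucei plus substrate met compound, then ADP (130 uM final). Luminescence was read post 45 min RT.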

For experiment [7], the target named is Glucagon-like peptide 1 receptor (Homo sapiens) (UniProt P43220). Kind of experiment: qHTS of GLP-1 Receptor Agonists: LOPAC Validation (AID 624148).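 Note: higher luminescence signal means agonism.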 The gist of the method:
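HEK293 cells stably co-expressing GLP-1R and a cAMP-responsive luciferase reporter, plated 12 hours before compound, then incubated 4-6 hr at 37 deg C. Luminescence read 12 min after detection reagent.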

Experiment [8] in a line: qHTS of Nrf2 Activators: LOPAC Validation (AID 624149). A digest of the protocol:
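Cells (AREc32_Fluc) are plated at 1000 per well in OPTI-MEM containing 5% FBS and left overnight. Compounds are pinned in and incubated 24 hr at 37 deg C, and firefly luciferase is detected with Steady-Glo.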

Experiment [9] in a line: S16 Schwann cell PMP22 intronic element beta-lactamase assay (AID 624044; calls by dose curve; note: nearly all actives have a fitted effect of over 15% in size; note: potency is the fitted concentration of half-maximal effect). A digest of the protocol:
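Beta-lactamase reporter under a PMP22 intronic regulatory element in stable S16 rat Schwann cells; 24 h compound exposure. 460 nm blue signal normalized between DMSO (0%) and potassium clavulanate, with 535 nm FRET tracking viability; curves classed by r2 and response.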

Sequence of Luciferin 4-monooxygenase (Photinus pyralis) (P08659 whole entry, looked up): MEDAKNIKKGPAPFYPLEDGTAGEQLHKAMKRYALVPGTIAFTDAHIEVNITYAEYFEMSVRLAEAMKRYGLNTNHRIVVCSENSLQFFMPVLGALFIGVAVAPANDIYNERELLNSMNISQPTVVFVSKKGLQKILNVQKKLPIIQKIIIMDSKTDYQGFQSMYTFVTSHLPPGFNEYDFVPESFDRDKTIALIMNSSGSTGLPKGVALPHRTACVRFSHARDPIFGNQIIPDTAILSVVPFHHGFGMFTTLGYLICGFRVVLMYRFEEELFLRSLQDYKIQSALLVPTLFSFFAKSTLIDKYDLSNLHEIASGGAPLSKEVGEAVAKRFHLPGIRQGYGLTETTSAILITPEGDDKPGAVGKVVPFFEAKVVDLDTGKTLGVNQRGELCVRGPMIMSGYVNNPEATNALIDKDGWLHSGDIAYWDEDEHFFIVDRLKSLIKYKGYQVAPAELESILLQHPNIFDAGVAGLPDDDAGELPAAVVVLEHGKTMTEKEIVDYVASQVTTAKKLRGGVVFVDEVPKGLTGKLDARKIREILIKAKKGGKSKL
Sequence of Glutaminase kidney isoform, mitochondrial (Homo sapiens) (O94925 whole entry, looked up, canonical isoform): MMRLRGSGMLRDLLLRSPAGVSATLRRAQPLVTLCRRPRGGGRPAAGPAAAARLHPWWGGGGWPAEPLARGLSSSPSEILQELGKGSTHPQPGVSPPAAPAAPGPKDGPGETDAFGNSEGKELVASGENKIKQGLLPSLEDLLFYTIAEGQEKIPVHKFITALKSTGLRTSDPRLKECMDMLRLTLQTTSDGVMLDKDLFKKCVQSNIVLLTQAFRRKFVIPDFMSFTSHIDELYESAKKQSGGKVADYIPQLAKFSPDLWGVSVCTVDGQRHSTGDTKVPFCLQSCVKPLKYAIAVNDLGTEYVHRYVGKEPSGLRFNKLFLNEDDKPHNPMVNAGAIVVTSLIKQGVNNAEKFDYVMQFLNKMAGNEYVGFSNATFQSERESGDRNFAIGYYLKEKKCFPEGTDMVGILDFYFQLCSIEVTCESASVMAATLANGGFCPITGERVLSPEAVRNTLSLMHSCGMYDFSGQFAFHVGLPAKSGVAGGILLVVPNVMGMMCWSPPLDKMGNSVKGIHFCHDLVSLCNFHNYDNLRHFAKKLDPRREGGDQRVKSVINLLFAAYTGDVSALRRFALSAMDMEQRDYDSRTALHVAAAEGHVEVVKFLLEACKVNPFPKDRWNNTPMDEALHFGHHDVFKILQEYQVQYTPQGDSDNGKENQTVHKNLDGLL
Sequence of Glucagon-like peptide 1 receptor (Homo sapiens) (P43220 whole entry, looked up): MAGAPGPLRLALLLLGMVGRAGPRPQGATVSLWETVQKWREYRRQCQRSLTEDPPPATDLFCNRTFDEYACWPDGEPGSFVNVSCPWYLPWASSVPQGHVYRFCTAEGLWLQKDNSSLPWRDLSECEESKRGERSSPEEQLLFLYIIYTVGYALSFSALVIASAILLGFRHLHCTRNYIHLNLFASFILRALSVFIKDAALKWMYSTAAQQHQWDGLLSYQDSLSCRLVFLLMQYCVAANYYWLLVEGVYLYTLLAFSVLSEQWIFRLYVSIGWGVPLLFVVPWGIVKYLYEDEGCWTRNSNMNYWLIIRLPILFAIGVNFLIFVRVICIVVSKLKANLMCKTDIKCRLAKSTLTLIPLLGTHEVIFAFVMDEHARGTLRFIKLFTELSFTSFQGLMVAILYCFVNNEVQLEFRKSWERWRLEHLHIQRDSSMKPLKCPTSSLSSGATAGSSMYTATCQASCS

Turning to `Cc1nc(-c2ccc(Cl)cc2)oc1COC(C)(C)C(=O)O`, the Potency result in [1], in [2], in experiment [3] and in [4] was “inactive” each time.

Turning to `CCN1/C(=C/C=C/c2sc3ccccc3[n+]2CC)Sc2ccccc21`, the Potency in experiment [1] is 1.41 µM (active); in [2], 12.8 µM (active); in experiment [3] it was 4.05 µM (active); in experiment [4] it was 2.03 µM (active).

As for `N=C(N)N1CCc2ccccc2C1`, the Potency entry in experiment [1], in experiment [2], in experiment [3] and in experiment [4] was “inactive” throughout.

Regarding `COc1cc(O)c(C(=O)c2ccccc2)cc1S(=O)(=O)O`, the Potency result in experiment [1], in experiment [2] and in [3] was “inactive” throughout.

As to `O=S(=O)(O)c1ccc(O)cc1`, the Potency result in experiment [1], in [2], in experiment [3] and in experiment [4] was “inactive” each time.

Take `CC(=O)N[C@@H](CCC(=O)O)C(=O)O`: the Potency entry in experiment [1], in experiment [2], in experiment [3] and in experiment [4] was “inactive” each time.

In the case of `NC1CCN(c2nc3c(cc2F)c(=O)c(C(=O)O)cn3-c2ccc(F)cc2F)C1` (centres undefined), the Potency result in experiment [1], in experiment [2], in experiment [3] and in experiment [4] was “inactive” each time.

Consider `CC[N+](C)(CC)CCOC(=O)C(O)(c1ccccc1)C1CCCCC1` (centres undefined), for which the Potency result in experiment [1], in experiment [2], in [3] and in experiment [4] was “inactive” each time.

For the compound `Nc1ccc(C(=O)NCC(=O)O)cc1`, the Potency entry in experiment [1], in experiment [2], in experiment [3] and in experiment [4] was “inactive” in each case.

`c1ccc(-c2nc[nH]c2-c2ccccc2)cc1`: the Potency entry in [1], in experiment [2], in experiment [3] and in experiment [4] was “inactive” in each case.

In the case of `CN(C)CCOC(c1ccc(Cl)cc1)c1ccccn1` (centres undefined), the Potency in experiment [1] is 14.1 µM (active). Moreover, the Potency entry in experiment [2], in experiment [3] and in [4] was “inactive” in each case.

With `CC(=O)Nc1ccc(S(=O)(=O)Nc2ccc([N+](=O)[O-])cc2)cc1`, the Potency result in [1], in experiment [2], in experiment [3] and in experiment [4] was “inactive” each time.

As for `OC1C(O)C(O)C(O)C(O)C1O` (centres undefined), the Potency entry in [1], in experiment [2], in experiment [3] and in experiment [4] was “inactive” throughout.

Take `COC(=O)C(c1ccccc1Cl)N1CCc2sccc2C1` (centres undefined): the Potency result in [1], in experiment [2], in experiment [3] and in experiment [4] was “inactive” in each case.

For `CC(C)(C)NC[C@H](O)COc1cccc2c1CCCC2=O`, the Potency result in experiment [1], in experiment [2], in experiment [3] and in experiment [4] was “inactive” each time.

Regarding `CC(=O)O[C@]1(C(C)=O)CC[C@H]2[C@@H]3C=C(Cl)C4=CC(=O)CC[C@]4(C)[C@H]3CC[C@@]21C`, the Potency result in experiment [1], in experiment [2] and in experiment [3] was “inactive” in each case.

With `Cc1cccc(C)c1NC(=O)c1ccccc1C(=O)O`, the Potency entry in experiment [1], in experiment [2], in [3] and in experiment [4] was “inactive” each time.

On to `O=C(O)Cc1csc(-c2ccc(Cl)cc2)n1`, for which the Potency result in experiment [1], in [2] and in experiment [3] was “inactive” throughout.

Consider `Cc1c[nH]c2ccccc12`, for which the Potency result in experiment [1], in [2], in experiment [3] and in [4] was “inactive” throughout.

Take `CN1CCN(c2cc3c(cc2F)c(=O)c(C(=O)O)cn3-c2ccc(F)cc2)CC1`: the Potency result in experiment [1], in experiment [2], in experiment [3] and in experiment [4] was “inactive” throughout.

`CC(=O)NC(=O)c1ccccc1O`: the Potency result in experiment [1], in experiment [2], in [3] and in [4] was “inactive” in each case.

For the compound `NC(N)=NCc1cccc(I)c1`, the outcome in [5], in experiment [6], in [7] and in [8] was inactive.

For `Cc1c(-c2ccccc2)oc2c(C(=O)OCCN3CCCCC3)cccc2c1=O`, the Potency result in experiment [1], in experiment [2], in experiment [3] and in experiment [9] was “inactive” each time.

With `C#C[C@]1(O)CC[C@H]2[C@@H]3CCC4=CC(=O)CC[C@@H]4[C@H]3CC[C@@]21CC`, the Potency result in experiment [1], in experiment [3] and in [9] was “inactive” throughout. Moreover, the Potency in [4] was 20.3 µM (active).

Consider `CC(=O)Nc1ccc(OC(=O)c2ccccc2OC(C)=O)cc1`, for which the Potency entry in [1] and in experiment [3] was “inactive” in each case. In [4], the Potency is 32.2 µM (active).

Regarding `CCOc1cc(OCC)c(C(=O)CCC(=O)O)cc1OCC`, the Potency result in [1] and in [3] was “inactive” throughout.

Regarding `O=c1[nH]c(=O)n([C@H]2C[C@H](O)[C@@H](CO)O2)cc1F`, the Potency entry in [1], in experiment [2] and in [3] was “inactive” each time. Moreover, the Potency in experiment [9] is 0.0056 µM (active).

On to `CCCCCCCCNC(C)C(O)c1ccc(SC(C)C)cc1` (centres undefined), for which the Potency in [1] is 0.631 µM (active); in experiment [3] it was 14.4 µM (active); in [4], 22.8 µM (active).

With `Cl/C(=C\n1cncn1)c1ccc(Cl)cc1Cl`, the Potency result in [1], in [2] and in experiment [4] was “inactive” throughout.

Consider `COP(=O)(OC)OC(c1ccc(Cl)cc1)P(=O)(OC)OC` (centres undefined), for which the Potency entry in experiment [1], in experiment [3] and in experiment [4] was “inactive” in each case.

Turning to `CCOC(=O)C(C#N)=C(c1ccccc1)c1ccccc1`, the Potency entry in experiment [1] and in experiment [3] was “inactive” throughout.

Take `O=C(O)CCc1nc2ccccc2[nH]1`: the Potency entry in [1], in experiment [3] and in [4] was “inactive” throughout.

Regarding `CC[C@H](c1ccc(O)cc1)[C@@H](CC)c1ccc(O)cc1`, the Potency result in experiment [1], in experiment [2], in experiment [3] and in [9] was “inactive” in each case.

In the case of `Cc1ccc2c(Br)cc(Br)c(O)c2n1`, the Potency entry in experiment [1], in [2] and in experiment [4] was “inactive” throughout. For the same compound, the Potency in experiment [9] was 17.8 µM (active).

Values taken from PubChem BioAssay (NCATS).
